Laboratory results as given in PubChem BioAssay AID1224921 (Broad Institute, 2016).
In all, about 1,400 compounds went through this assay and about 350 (25%) were called active. Another 2% or so got no clear call; they are omitted. The rule behind the calls is not given here. These entries were drawn from the full list. Potency and affinity values are given separately.

Assay: inhibitors of Clostridioides difficile proliferation – 4-point retest, confirmation (AID 1224921);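 note: plate controls were DMSO wells for no effect and levofloxacin 16 µg/mL wells for full effect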
Settings: Clostridioides difficile clinical isolate growth, OD600, 24 h, stronger effect = lower value; at 30 µM unless noted

Max activity, inactive:
C[C@H](CO)N1C[C@H](C)[C@@H](CN(C)Cc2ccc(Cl)c(Cl)c2)Oc2ccc(NS(=O)(=O)c3cccs3)cc2CC1=O 37.8% [at 8 µM]
CO[C@@H]1CN(C)C(=O)c2ccc(NC(=O)NC(C)C)cc2OC[C@@H](C)N(C(=O)NC(C)C)C[C@H]1C -11.6% [at 2.1 µM]
CCCC(=O)Nc1ccc2c(c1)OC[C@H](C)N(CCc1ccccc1)C[C@@H](C)[C@H](OC)CN(C)C2=O 25.9%
O=C(Nc1ccc(Cl)cc1)N[C@@H]1CC[C@@H](CCn2cc(C3(O)CCCC3)nn2)O[C@@H]1CO 29.6%
C[C@@H]1CN([C@@H](C)CO)C(=O)c2ccccc2-c2ccccc2CO[C@H]1CN(C)CC1CC1 9.59%
CO[C@@H]1CN(C)C(=O)c2ccc(NC(=O)Nc3cccc(F)c3)cc2OC[C@@H](C)N(C(=O)C2CC2)C[C@H]1C -12.2% [at 8 µM]
C[C@@H]1CN([C@@H](C)CO)C(=O)c2cc(NC(=O)NC3CCCCC3)ccc2O[C@@H](C)CCCCO[C@@H]1CN(C)Cc1ccc(C(F)(F)F)cc1 24.6%
CC(C)CC#Cc1ccc2c(c1)O[C@H](CN(C)Cc1ccccn1)[C@@H](C)CN([C@@H](C)CO)S2(=O)=O 27.1%
CC(C)C#Cc1ccc2c(c1)O[C@H](CN(C)Cc1cccnc1)[C@@H](C)CN([C@H](C)CO)S2(=O)=O 44.6%
CCCC(=O)Nc1ccc2c(c1)C(=O)N(C)C[C@@H](OC)[C@@H](C)CN(C)[C@@H](C)CO2 -13% [at 8 µM]
C[C@H]1CN([C@@H](C)CO)C(=O)c2cccc(NC(=O)Nc3ccc(C(F)(F)F)cc3)c2O[C@@H]1CN(C)Cc1ccc2c(c1)OCO2 42%
C[C@@H]1CN([C@@H](C)CO)C(=O)c2cccc(NC(=O)Nc3ccc(C(F)(F)F)cc3)c2O[C@H]1CN(C)Cc1ccc2c(c1)OCO2 34.4% [at 8 µM]
Cc1ccc(S(=O)(=O)N(C)C[C@@H]2Oc3c(NC(=O)Nc4ccc(F)cc4)cccc3C(=O)N([C@H](C)CO)C[C@H]2C)cc1 -10.7% [at 1.95 µM]
C[C@@H]1CN([C@H](C)CO)C(=O)c2cccc(NC(=O)Nc3ccc(F)cc3)c2O[C@H]1CN(C)S(=O)(=O)c1ccc(F)cc1 -11.6% [at 7.5 µM]
C[C@@H]1CN([C@@H](C)CO)C(=O)c2cc(Br)cnc2O[C@H]1CN(C)C(=O)c1ccccc1 9.74%
Cc1noc(C)c1NC(=O)N[C@H]1CC[C@@H](CC(=O)Nc2ccc(-c3ccccc3)cc2)O[C@H]1CO 12.6%
COc1ccc(NC(=O)Nc2ccc3c(c2)C(=O)N([C@@H](C)CO)C[C@@H](C)[C@H](CN(C)Cc2ccccc2)OCCCC[C@@H](C)O3)cc1 30.9%
CCCC(=O)Nc1ccc2c(c1)C(=O)N(C)C[C@H](OC)[C@@H](C)CN(Cc1ccccc1)[C@H](C)CO2 15.3%
O=C(C[C@@H]1C=C[C@@H](NC(=O)CC2CC2)[C@H](CO)O1)NCc1ccc(-c2ccccc2)cc1 -9.84% [at 0.5 µM]
CO[C@H]1CN(C)C(=O)c2cc(NC(C)=O)ccc2OC[C@H](C)N(CCc2ccccc2)C[C@H]1C 19.8%
CCCN1C[C@H](C)[C@H](OC)CN(C)C(=O)c2cc(NC(=O)c3cccc(F)c3)ccc2OC[C@@H]1C -11.7% [at 1.95 µM]
C=CCOC(=O)[C@H]1[C@@H]2C(=O)O[C@@H](c3ccccc3)[C@@H](c3ccccc3)N2[C@@H](c2ccc(OCCOC(=O)[C@@H]3C[C@@H]4C(=O)N[C@@H](CC(C)C)C(=O)N4[C@@H]3c3cccc(OCCO)c3)cc2)[C@]12C(=O)Nc1ccccc12 24.6%
COc1ccc(-c2ccc([C@H]3[C@@H](C#N)N(C(=O)C4CC4)[C@H]3CO)cc2)cc1 32.9%
C[C@@H]1CN([C@H](C)CO)C(=O)Cc2cc(NC(=O)c3ccncc3)ccc2O[C@@H]1CN(C)Cc1ccc(-c2ccccc2)cc1 47.8% [at 35 µM]
CO[C@H]1CN(C)C(=O)c2ccc(NS(C)(=O)=O)cc2OC[C@@H](C)N(Cc2ccccn2)C[C@H]1C -14.3% [at 8 µM]
COCC(=O)Nc1ccc2c(c1)OC[C@@H](C)N(C(=O)c1ccccc1F)C[C@H](C)[C@H](OC)CN(C)C2=O 7.88%
C[C@@H]1CN([C@H](C)CO)S(=O)(=O)c2ccc(C#CCN(C)C)cc2O[C@H]1CN(C)C(=O)c1ccccc1F 18%
CCCN1C[C@@H](C)[C@@H](OC)CN(C)C(=O)c2cc(NC(=O)c3cccc(F)c3)ccc2OC[C@@H]1C -11.8%
CCCN1C[C@H](C)[C@@H](OC)CN(C)C(=O)c2ccc(NC(=O)CC)cc2OC[C@H]1C 5.45% [at 1.95 µM]
COCC(=O)N1C[C@H](C)[C@@H](OC)CN(C)C(=O)c2cc(NC(=O)NC(C)C)ccc2OC[C@@H]1C 23.4%
C[C@H](CO)N1C[C@H](C)[C@H](CN(C)S(=O)(=O)c2cccc(F)c2)Oc2ncc(C#CCN(C)C)cc2C1=O 8.03%
O=C(C[C@H]1C[C@@H]2c3cc(NC(=O)C4CCC4)ccc3O[C@@H]2[C@@H](CO)O1)NCc1ccc(Cl)cc1 -16.5% [at 0.5 µM]
C[C@@H]1CN([C@H](C)CO)C(=O)c2cccc(NC(=O)c3ccncc3)c2O[C@H]1CN(C)Cc1ccc(Cl)c(Cl)c1 16.6%
C[C@@H]1CN([C@@H](C)CO)C(=O)Cc2cc(NC(=O)c3ccncc3)ccc2O[C@H]1CN(C)Cc1ccc(-c2ccccc2)cc1 25.3% [at 8 µM]
C[C@H]1CN([C@@H](C)CO)C(=O)c2cccc(NS(C)(=O)=O)c2O[C@@H]1CN(C)Cc1ccccc1 -11.4% [at 0.5 µM]
Cc1cc(C(=O)Nc2cccc3c2O[C@H](CN(C)Cc2ccc(Oc4ccccc4)cc2)[C@@H](C)CN([C@H](C)CO)C3=O)n(C)n1 41%
C[C@@H]1CN([C@H](C)CO)C(=O)c2cccc(NC(=O)c3ccncc3)c2O[C@H]1CN(C)Cc1ccc(-c2ccccc2)cc1 36.1% [at 8 µM]
C[C@@H]1CN([C@@H](C)CO)C(=O)c2cccc(NC(=O)c3ccncc3)c2O[C@H]1CN(C)Cc1ccc(-c2ccccc2)cc1 13.2% [at 8 µM]
CO[C@H]1CN(C)C(=O)c2cc(NC(=O)Nc3cccc(F)c3)ccc2OC[C@@H](C)N(C)C[C@@H]1C -17.5%
CO[C@@H]1CN(C)C(=O)c2cc(NS(=O)(=O)c3ccccc3C)ccc2OC[C@@H](C)N(C)C[C@H]1C -6.93% [at 1.95 µM]
CCC(=O)N[C@H]1CC[C@H](CC(=O)NCCN2CCCCC2)O[C@@H]1CO 25.2%
Cc1ccccc1-c1ccc2c(c1)O[C@H](CN(C)Cc1ccncc1)[C@H](C)CN([C@@H](C)CO)S2(=O)=O 25.3%
O=C(C[C@H]1CC[C@H]2[C@@H](COC[C@H](O)CN2S(=O)(=O)c2ccccc2)O1)NCc1ccc(-c2ccccc2)cc1 41.2%
O=C(C[C@@H]1CC[C@@H]2[C@H](COC[C@@H](O)CN2S(=O)(=O)c2ccccc2)O1)NCc1ccc(-c2ccccc2)cc1 25.5%
CC(C)CC#Cc1ccc2c(c1)O[C@@H](CN(C)Cc1cccnc1)[C@H](C)CN([C@H](C)CO)S2(=O)=O 41.5% [at 8 µM]
CC(C)CC#Cc1ccc2c(c1)O[C@H](CN(C)Cc1ccccc1F)[C@H](C)CN([C@@H](C)CO)S2(=O)=O 23.7% [at 8 µM]
CO[C@@H]1CN(C)C(=O)c2ccc(NC(=O)c3ccccn3)cc2OC[C@@H](C)N(C(=O)C2CCC2)C[C@H]1C -10.9% [at 23.5 µM]
CC(C)C(=O)Nc1ccc2c(c1)C(=O)N(C)[C@H]1CC[C@@H](CC(=O)NCc3ccccc3F)O[C@H]1CO2 -11.1% [at 1.95 µM]
C[C@@H]1CN([C@@H](C)CO)S(=O)(=O)c2ccc(C#CC3CCCC3)cc2O[C@H]1CN(C)Cc1cccnc1 15.4%
O=C(N[C@@H]1C=C[C@@H](CC(=O)N2CCc3ccccc3C2)O[C@@H]1CO)C1CC1 15.1%
CC(C)CC#Cc1ccc2c(c1)O[C@H](CN(C)Cc1ccc3c(c1)OCO3)[C@H](C)CN([C@@H](C)CO)S2(=O)=O 27.5%
O=C(C[C@H]1C[C@@H]2c3cc(NC(=O)Nc4ccc(C(F)(F)F)cc4)ccc3O[C@@H]2[C@H](CO)O1)NCc1ccc(Cl)cc1 21.4%
CCCC(=O)Nc1ccc2c(c1)OC[C@H](C)N(CCc1ccccc1)C[C@H](C)[C@@H](OC)CN(C)C2=O 22%
C[C@H]1CN([C@@H](C)CO)C(=O)c2cccc(NC(=O)c3ccc(-c4nccs4)cc3)c2O[C@@H]1CN(C)C(=O)Nc1ccc(C(F)(F)F)cc1 20.3% [at 8 µM]
COc1ccccc1CNC(=O)C[C@H]1C[C@@H]2c3cc(NC(=O)NC4CCCC4)ccc3O[C@@H]2[C@H](CO)O1 -8.77% [at 2.1 µM]
C[C@@H]1CN([C@H](C)CO)C(=O)c2c(c3ccccc3n2C)-c2ccccc2CO[C@@H]1CN(C)Cc1ccncc1 24.2% [at 35 µM]
